Data from the supplement of paper PMC6555819.

Columns and labels:
Assay in all cases: PBM binding z-score (relative to random genomic background probes); higher = stronger binding; sequences stand for … in GC…GCGATTGACAGCGTAGAATGAAGG
[1] = system: FXR:RXRa (NR concentration 270 nM, RXRa partner concentration 90 nM)
How it was run: (§1)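 Binding z-scores take random background probes as their reference. They come from custom Agilent 4×180K protein-binding microarrays incubated 1 h with ligand-free nuclear receptor dimers, with antibodies against each partner (one per run) detecting binding. Scanned fluorescence was regression-normalized.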

[2] = system: LXRa:RXRa (NR concentration 270 nM, RXRa partner concentration 90 nM)
How it was run: as §1

[3] = system: LXRa homodimer (NR concentration 270 nM)
How it was run: as §1

[4] = system: LXRb:RXRa (NR concentration 270 nM, RXRa partner concentration 90 nM)
How it was run: as §1

[5] = system: LXRb homodimer (NR concentration 270 nM)
How it was run: as §1

[6] = system: PPARa:RXRa (NR concentration 270 nM, RXRa partner concentration 90 nM)
How it was run: as §1

[7] = system: PPARg:RXRa (NR concentration 180 nM, RXRa partner concentration 90 nM)
How it was run: as §1

[8] = system: PPARg:RXRa 270nM:90nM, anti-RXR (NR concentration 270 nM, RXRa partner concentration 90 nM)
How it was run: as §1

[9] = system: PPARg:RXRa 30nM:10nM, anti-RXR (NR concentration 30 nM, RXRa partner concentration 10 nM)
How it was run: as §1

[10] = system: PPARg:RXRa 90nM:30nM, anti-RXR (NR concentration 90 nM, RXRa partner concentration 30 nM)
How it was run: as §1

| Sequence | PBM binding z-score [1] | PBM binding z-score [2] | PBM binding z-score [3] | PBM binding z-score [4] | PBM binding z-score [5] | PBM binding z-score [6] | PBM binding z-score [7] | PBM binding z-score [8] | PBM binding z-score [9] | PBM binding z-score [10] |
| --- | --- | --- | --- | --- | --- | --- | --- | --- | --- | --- |
| ACTATTAGTAGAGACGAGGGCAACCGATAGGTTG | 0.0303 | 0.0981 | 0.152 | -0.117 | 0.12 | 0.455 | 1 | 1.21 | 0.245 | 0.958 |
| CCTGCTGGGCCAAAAAGGTCATTGATGCCGATAA | 3.7 | 4.03 | 2.82 | 4.04 | 0.015 | 4.34 | 1.24 | 2.72 | 0.205 | 1.65 |
| GGACCGAGGGCAAAGTTGATAGCATCTGTCGACG | 1.12 | 0.801 | -0.42 | 0.811 | -0.953 | 2.74 | 3.41 | 4.82 | 2.42 | 4.42 |
| ATACCAAGCTGATCGTGAGGTCGTTGATACTAAC | 0.705 | 0.688 | 0.391 | 0.818 | -0.351 | 0.693 | 0.178 | -0.0256 | -0.198 | -0.0126 |
| TCTCGGAGGACACGAAAGGTTAGAGCTCGACATC | 1.18 | 0.89 | -0.0791 | 0.782 | -0.852 | 1.46 | 0.441 | 1.69 | 2.52 | 2.03 |
| CCTCCAAGGTCAGCAGGTCAGTGAAAGCGACGTG | 5.51 | 3.58 | 0.385 | 2.93 | 0.111 | 4.67 | 4.14 | 4.24 | 1.49 | 2.93 |
| CCTACTGGCCCAAGGTCATTGATCAGTCAAAGCA | 2.91 | 3.24 | 2 | 3.52 | 0.491 | 3.62 | 0.964 | 2.19 | 0.438 | 1.29 |
| CTCGAAAGGTCTTGCTCAGGTGAGTATACCAAAC | 0.669 | 0.369 | -0.371 | 0.506 | -0.158 | 0.978 | -0.115 | 0.563 | -0.064 | 0.608 |
| TCATATAGGTAAATGCTAGGTTAAAGTCCGATCT | 1.18 | 1.82 | 1.14 | 1.05 | 0.0487 | 1.7 | 0.987 | 2.22 | 3.48 | 2.87 |
| AGAACGAGGGCACGCGGAGTTGATAGCAGAGTAG | 0.925 | 0.696 | -0.442 | 0.259 | -1.01 | 2.58 | 2.36 | 1.91 | 0.448 | 1.26 |
| ATCGAAAGGTCGACGAGGGGAGTATACACCGTTT | 4.13 | 3.51 | 0.159 | 2.8 | 1.07 | 4.15 | 2.47 | 2.77 | 0.952 | 1.67 |
| TCTTGTAGATCAACAGGAGGTTATGAAAGATCGA | 0.335 | 1.2 | 0.215 | 0.914 | -0.0997 | 1.2 | 0.228 | 1.25 | 2.43 | 1.78 |
| ATCTCTAGGTAACCACGTTCAGTGAATGCCGAAC | -0.0584 | -0.141 | 0.335 | -0.0295 | 0.814 | 0.308 | 0.571 | 0.503 | 0.0771 | 0.0954 |
| TCTAGTTGGTCAAAGGTCACACAGTCGAAATGCG | 6.26 | 5.83 | 4 | 5.36 | 1.46 | 6.64 | 11.6 | 9.15 | 10 | 11.1 |
| GTGCCAAGGTGAATAGGTCGTTGATGAGTAGGCG | 0.631 | 0.487 | -0.344 | 0.408 | -0.536 | 2.12 | 1.15 | 1.53 | 0.00309 | 0.77 |
| GCTTGTAGATCAAGGTTAGGAAAGACTAAGCTAA | -0.51 | -0.347 | -0.468 | -0.37 | -0.511 | 0.626 | 0.0578 | 0.548 | -0.199 | 0.557 |
| CCTAGCAGGCCAACCTGGGTCACTCAAGGCTTGA | 1.14 | 1.36 | -0.307 | 1.16 | -1.09 | 2.05 | 0.131 | 0.239 | -0.969 | -0.0466 |
| AGATGTAGGTTATCGGGTCATTCAGTTTGCGCAT | 3.31 | 3.21 | 1.64 | 3.01 | 0.639 | 4.89 | 6.25 | 5.84 | 3.56 | 5.27 |
| CCTATTAGTTGACTATAAGGGCAACCGAAGCTCG | 0.392 | 0.149 | 0.0612 | 0.294 | 0.219 | 0.121 | 0.445 | 0.0483 | 0.0994 | -0.284 |

| Sequence | PBM binding z-score [1] | PBM binding z-score [2] | PBM binding z-score [3] | PBM binding z-score [4] | PBM binding z-score [5] | PBM binding z-score [6] | PBM binding z-score [7] | PBM binding z-score [8] | PBM binding z-score [9] | PBM binding z-score [10] |
| --- | --- | --- | --- | --- | --- | --- | --- | --- | --- | --- |
| CCTACTGGACCAAAAAGGTCATTGATGCCGATAA | 3.74 | 4.82 | 4.22 | 4.55 | 1.28 | 4.55 | 2.13 | 3.38 | 1.31 | 2.53 |
| TAGCCTAGGTCATGCGGGCCAGTTTAGTGTCGGC | 3.92 | 3.15 | 0.212 | 1.71 | -0.269 | 3.27 | 1.32 | 2.02 | -0.211 | 1.01 |
| CCTTACGAGTCACGAGGTTATAGCACGACGAGCG | 0.991 | 1.29 | 0.451 | 1.22 | 0.355 | 1.84 | 1.22 | 0.515 | -0.27 | 0.183 |
| CCTTACAGGTCACTCCAGGTTATAGCATCGGAGT | 5.51 | 7.41 | 5.05 | 5.43 | 1.27 | 4.75 | 3.81 | 3.66 | 1.52 | 2.79 |
| CCTACTGGGCCATTTAGAGGTCATTGATCATATG | 2.82 | 4.87 | 8.57 | 3.98 | 0.803 | 3.78 | 2.24 | 3.15 | 0.977 | 2.11 |
| CGTCAAAGTTCAACTTAGGTAACGTAAAGCACGC | 7.46 | 6.58 | 4.88 | 4.63 | 2.58 | 5.35 | 5.28 | 5.78 | 2.4 | 4.66 |
| CCTACTGGGCCATCCAGAGGTCATTGATCATATG | 2.46 | 4.37 | 6.73 | 3.84 | 0.613 | 4.07 | 2.72 | 3.35 | 0.809 | 2.2 |
| CCTATTAGTTGACCATAAGGGCAACTGAAGCTCG | 1.03 | 0.424 | 0.44 | 0.496 | 0.545 | 0.479 | 0.379 | 0.673 | 0.177 | 0.597 |
| ATATGTAGGTTAGCTGGGGTCATTCAAACTAGGC | 5.07 | 5.84 | 3.67 | 5.17 | 1.92 | 5.21 | 5.74 | 5.36 | 2.92 | 4.91 |
| CCGACTGGGGCATAAGGGTACCATAAGCCAGCCC | -0.549 | -0.376 | -0.527 | -0.624 | -1.67 | 0.305 | 1.3 | 1.35 | -0.296 | 1.18 |
| AATACAGGGTCACTAGGCCAGAGTCGGTACGAAT | 6.27 | 4.74 | 0.695 | 3.82 | 0.88 | 5.61 | 8.1 | 6.36 | 3.03 | 5.2 |
| ATCTCTAGGTCACCAAGTTCAGTGAATGCCGAAC | 4.67 | 5.17 | 4.93 | 3.52 | 2.23 | 4.74 | 7.04 | 6.1 | 3.59 | 5.18 |
| CAAACCAGGTCACCGGAAGGTCAAAGTCCGCATG | 7.26 | 6.79 | 5.52 | 6.01 | 1.71 | 6.08 | 7.88 | 6.92 | 4.07 | 6.45 |
| CAAACTAGGTCACAGAAGTCAAAGTCCGTGCGTA | 4.23 | 3.17 | 0.883 | 2.77 | 0.529 | 5.49 | 8.96 | 7.26 | 5.36 | 6.93 |
| TCTTGTACATCAAAGGTTAAGAAAGCCGAAGCCT | 1.52 | 2.15 | 0.446 | 2 | 0.657 | 2.92 | 2.52 | 4.42 | 3.95 | 4.35 |
| GATACAGGCTCAAGGCCAGAGTACGCGTATTGAT | -0.696 | -0.88 | -0.571 | -1.04 | -0.938 | -0.602 | 0.777 | 0.34 | -0.217 | -0.0733 |
| ATATGTAGGTTAGCGGGTCATTCAGTTTGCGCAT | 2.01 | 2.27 | 0.947 | 2.45 | 0.826 | 4.33 | 6.81 | 5.6 | 3.1 | 5.16 |
| TCTTTTAGATCAGCAGGTTAAGAAAGCTGGCCAA | 0.304 | 0.549 | -0.247 | 0.44 | 0.139 | 0.889 | -0.5 | 1.65 | 3.33 | 2.36 |
| CCTTACGGGTCACGAGGTTTTAGCACGACGAGCG | 6.33 | 4.19 | -0.186 | 3.4 | -0.145 | 5.72 | 6.51 | 6.3 | 2.95 | 4.7 |
